Experimental data: the supplement of paper PMC9925115
± gives the uncertainty stated by the source.

The compounds below were run on FLX1 (assay: cell viability z-score within plate (CellTiter-Glo), mean of 3 biological replicates; higher = higher viability relative to plate (less growth inhibition)). Conditions: 2 µM; time (hr): 120.
Protocol: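 FLX1 fibrolamellar carcinoma cells (DNAJB1-PRKACA fusion), 600 cells/well in 384-well plates, treated with a Selleck kinase inhibitor library (L1200) at 2 uM for 5 days (120 hr); viability by CellTiter-Glo. A z-score was computed within each plate and averaged over three biological replicates.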

SMILES	cell viability z-score within plate
Cn1sc(=O)n(Cc2ccccc2)c1=O	1.12 ± 0.94
CNCc1ccc(-c2cc(-c3nc(-c4ccc(S(=O)(=O)C(C)C)cc4)cnc3N)on2)cc1	0.59 ± 0.39
N[C@@H]1CCCN(c2c(/C=C3\SC(=O)NC3=O)cccc2-c2ccccc2)C1	0.166 ± 0.49
COc1cc(Nc2c(C#N)cnc3cc(OCCCN4CCN(C)CC4)c(OC)cc23)c(Cl)cc1Cl [Bosutinib (SKI-606)]	0.309 ± 0.56
O=c1sn(-c2cccc3ccccc23)c(=O)n1Cc1ccccc1 [Tideglusib]	-2.63 ± 1.1
COc1ccc(S(=O)(=O)N(CCO)c2ccccc2CN(C)C/C=C/c2ccc(Cl)cc2)cc1 [KN-93 Phosphate]	0.23 ± 0.54
CS(=O)(=O)N1CCN(Cc2cc3nc(-c4cccc5[nH]ncc45)nc(N4CCOCC4)c3s2)CC1 [Pictilisib (GDC-0941)]	1.08 ± 0.18
CNC(=O)c1cc(Oc2ccc(NC(=O)Nc3ccc(Cl)c(C(F)(F)F)c3)cc2)ccn1 [Sorafenib]	-1.7 ± 1.3
Cc1cc(CS(=O)(=O)c2ccccc2)cc(OCc2ccc(CN3CCC[C@@H]3CO)cc2)c1	0.378 ± 0.24
Cc1ccc(C(=O)Nc2ccc(CN3CCN(C)CC3)c(C(F)(F)F)c2)cc1C#Cc1cnc2[nH]ncc2c1 [GZD824 Dimesylate]	-0.246 ± 0.26
Cc1c(CN2CCN(C(=O)[C@H](C)O)CC2)sc2c(N3CCOCC3)nc(-c3cnc(N)nc3)nc12 [Apitolisib (GDC-0980, RG7422)]	0.169 ± 0.42
C=CCc1ccc(O)c(-c2ccc(O)c(CC=C)c2)c1 [Honokiol]	0.237 ± 0.16
N#C/C(=C(/N)Sc1ccc(N)cc1)c1ccccc1C(F)(F)F	-0.253 ± 0.36
